Experimental data taken from PubChem BioAssay (NCI).
The panel holds about 83,000 compounds, 20% with a hit somewhere; the sample as a whole holds those more often.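 Values shown are percent growth following 48 h exposure of cells in 96-well plates to a single concentration of compound; below 10 was considered active.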 Unmarked numbers belong to inactive results. Calls of active or inactive are those of the source.

Each compound was assayed on M14 melanoma (assay: NCI-60 one-dose screen, 48 h (100 = growth as untreated, 0 = no growth, -100 = all killed)). Conditions: 10 µM unless noted.
Method: Growth inhibition of the M14 human tumor cell line is measured as a screen for anti-cancer activity. Cells are grown in 96 well plates and exposed to the test compound for 48 hours. Compounds are tested at a single concentration, which is 10^-5 M for most compounds. The reported endpoint is percent growth (GI% or GIPRCNT), where numbers from 0 - 100% represent growth inhibition, and numbers from -100% - 0 represent cell death. For example, a value of 40 represents 60% growth inhibition. A value of 0 means no net growth occurred over the course of the experiment. A value of -40 indicates 40% of cells at the beginning of the experiment died by the end of the experiment. A value of -100 means all cells are dead at the end of the experiment.
NCI-60 Human Tumor Cell Lines Screen was performed using the standard one-dose NCI protocol, which is described in more detail at https://dtp.cancer.gov/discovery_development/nci-60/default.htm.
Compounds with GIPRCNT values below 10 were considered active. Activity score was based on GIPRCNT using the following formula: […]
Score is 0 for GIPRCNT values of 100 or above, 50 for GIPRCNT values of 0, and 100 for GIPRCNT values of -100.

| SMILES | growth |
| --- | --- |
| O=C(/C=C/c1ccc(Cl)cc1)c1cccc(Nc2nc(Nc3ccccc3)nc(Nc3ccccc3)n2)c1 | 94.2% |
| CCn1c(=S)sc2c(Nc3ccc(F)cc3)nc(-c3cccnc3)nc21 | 74.1% |
| COc1ccc(/C=C2\COc3ccc(O)cc3C2=O)c(OC)c1OC | 86% |
| O=C1/C(=C/c2cccs2)SC(=S)N1CCCN1CCOCC1 | 93.4% |
| C=C1CC[C@@H]2[C@](C)(COC(C)=O)[C@H](OC(C)=O)CC[C@@]2(C)[C@@H]1CC(Sc1ccccc1)C1=CCOC1=O (stereo not given in full) | -4.19% (active) |
| Cc1ccc(/C=C2\CN(C(=O)OC(C)(C)C)C/C(=C\c3ccc(C)cc3)C2=O)cc1 | 43% |
| CNC(=O)c1cc(Oc2ccc3nc(NC(C)=O)sc3c2)ccn1 | 101% |
| CC(C)NC1CCC(Nc2ccnc3cc(Cl)ccc23)CC1 (stereo not given) | 93.2% |
| COc1cccc(CNc2ncnc3c2ncn3C2OC(CO)C(O)C2O)c1O (stereo not given) | 18.5% |
| Cc1nn(-c2ccccc2)c(Oc2ccccn2)c1-c1nc2ccccc2s1 | 108% |
| CN(CCOc1ccc(C#N)cc1)CCOc1ccc(C#N)cc1 | 65.2% |
| O=C(c1ccc(-c2nc(CSc3nc4ccccc4s3)no2)cc1)N1CCSCC1 | 79.9% |
| Cc1nnc(-n2c(O)cc(=O)n(-c3ccccc3)c2=S)nc1/C=C/c1ccc(N(C)C)cc1 | 49.8% |
| O=C(COc1ccc(-c2nc3ccccc3[nH]2)cc1)N=Nc1c(O)[nH]c2ccc(Cl)cc12 | 87% |
| CC1(C)CC[C@]2(c3nnc(-c4ccncc4)o3)CC[C@H]3C(=CC[C@H]4[C@@]3(C)CC[C@H]3C(C)(C)C(=O)CC[C@]43C)[C@@H]2C1 | 84% |
| Cc1ccc(Sc2nnc(/N=C3\C(=O)Nc4ccccc43)s2)cc1 | 101% |
| O=C(NNC(=O)c1ccc(-n2cc(-c3ccccc3)nn2)cc1)Nc1ccccc1 | 97.6% |
| O=S(=O)(Nc1cc(Br)c(O)c2ccccc12)c1ccc(F)cc1 | 96.7% |
| O=C(O)/C(=C\c1ccc(Cl)cc1)c1ccc(Cl)cc1 | 95.8% |
| N=C(N)c1ccc(-c2ccc(-c3ccc(Cl)cc3)s2)nc1 | 17.9% |

| SMILES | growth |
| --- | --- |
| COc1ccc2cc(C(=O)c3coc4ccc(O)cc34)ccc2c1 | 108% |
| O=C(c1cc2ccccc2o1)c1nn(-c2ccccc2)/c(=N/N=Cc2cn(-c3ccccc3)nc2-c2cc3ccccc3oc2=O)s1 | 97.8% |
| N#CC1CCc2c(c(-c3cn[nH]c3C(F)(F)F)nc3c(F)cc4[nH]ncc4c23)C1 (stereo not given) | 18.9% |
| CN(C)CCCC1(c2ccc(F)cc2)OCc2cc(-c3cccc4[nH]ccc34)ccc21 (stereo not given) | -68.4% (active) |
| COc1ccc(C(=O)Nc2ncc(Cc3cccc(Cl)c3)s2)cc1OC | 8.45% (active) |
| COc1ccc(/C(C)=C(/c2ccc(OCCCN(C)C)cc2)c2ccc(OC(=O)Cc3ccccc3)cc2)cc1 | -19.6% (active) |
| O=C(CSc1nc2ccc([N+](=O)[O-])cc2[nH]1)Nc1cccc(C(F)(F)F)c1 | 27.6% |
| O=C(NNc1nccc(Nc2ccc(S(=O)(=O)Nc3ccncc3)cc2)n1)c1ccccc1 | 91.9% |
| C#COc1cccc(Nc2ncnc3ncc(NC(=O)CCl)cc23)c1 | 35.8% [6.25 µM] |
| Cc1cccc2c1NC(=O)C2(c1ccc(O)cc1)c1ccc(O)cc1 | 94.4% |
| COc1ccc(Cc2cc(-c3ccccc3)nn(Cc3ccccc3)c2=O)cc1OC | 38% |
| COc1ccc(OC)c(C(=O)/C=C/c2cc3c(c(OC)c2OC)OCO3)c1 | 78.6% |
| COc1cccc(NC(=O)Cn2cc(CN3CCN(c4ccnc5cc(Cl)ccc45)CC3)nn2)c1 | 104% |
| CN(C)c1ccc(/C=C/C(=O)c2ccc(-n3cc(CN4CCN(c5cc6c(cc5F)c(=O)c(C(=O)O)cn6C5CC5)CC4)nn3)cc2)cc1 | 60.9% |
| Brc1ccc2[nH]cc(-c3nonc3-c3c[nH]c4ccccc34)c2c1 | 24.7% |
| Fc1cc(F)cc(C(c2c[nH]c3ccccc23)c2c[nH]c3ccccc23)c1 | 98% |
| C/C(=N\NC(=O)c1ccccc1O)c1cccc(/C(C)=N/NC(=O)c2ccccc2O)n1 | 48.6% |
| COc1cccc(/C=C/C(=O)c2cc3c(N)c(C(=O)Nc4ccccc4)sc3nc2C)c1 | 29.9% |
| CCN(C(=O)N1CCN(c2cc3c(cc2F)c(=O)c(C(=O)O)cn3C2CC2)CC1)c1nc(-c2ccc(Cl)cc2)cs1 | 23% |
| COC(=O)/C(CCC=C(C)C)=C1\[C@@H](OC(C)=O)C[C@@]2(C)[C@H]1C[C@@H](O)[C@H]1[C@@]3(C)CC[C@H](NCCN)[C@@H](C)[C@@H]3CC[C@@]12C | 87% |
